# Screening data as filed in PubChem BioAssay.
# uPA generation – inhibitors of cell surface uPA generation. 330,000 compounds, 0.31% hits. Potency, µM (series often up to 38.3 µM), most hits filed as inhibitors. cell surface uPA generation assay, qHTS; active = well fitted inhibition curve with a large enough effect; inconclusive = small, poorly fitted or top-dose-only effect; inactive = no such curve, though single readings can be large or run the other way; tested in mouse RAW 264.7 cells; also: nearly all actives have a fitted effect of over 55% in size
# VDR inhibitor – vitamin D3 receptor (human) inhibition | VDR-SRC2-3 peptide fluorescence polarization, 2 h | Potency, µM, usual class: inhibitors | 400,000 compounds, 0.93% hits
#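 Fluorescence polarization assay measuring small-molecule disruption of VDR binding to the coregulator peptide SRC2-3. Compounds were pin-transferred (23 nl) into the reagent mix and incubated 2 h at room temperature before reading.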
# TSHR antagonist – antagonists of human thyroid stimulating hormone receptor; P16473; TSHR-expressing cells, TSH-stimulated cAMP HTRF, 2 h; hits give low values; activity change, negative = inhibition, % at 11.5 µM; 330,000 compounds, 0.2% hits; AID 504810;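 active = activity change below a set negative limit, meaning inhibition stronger than a set level, cut at about -70% in these data; inconclusive = activity change between two set negative limits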
# Target sequence (P16473 whole entry, looked up): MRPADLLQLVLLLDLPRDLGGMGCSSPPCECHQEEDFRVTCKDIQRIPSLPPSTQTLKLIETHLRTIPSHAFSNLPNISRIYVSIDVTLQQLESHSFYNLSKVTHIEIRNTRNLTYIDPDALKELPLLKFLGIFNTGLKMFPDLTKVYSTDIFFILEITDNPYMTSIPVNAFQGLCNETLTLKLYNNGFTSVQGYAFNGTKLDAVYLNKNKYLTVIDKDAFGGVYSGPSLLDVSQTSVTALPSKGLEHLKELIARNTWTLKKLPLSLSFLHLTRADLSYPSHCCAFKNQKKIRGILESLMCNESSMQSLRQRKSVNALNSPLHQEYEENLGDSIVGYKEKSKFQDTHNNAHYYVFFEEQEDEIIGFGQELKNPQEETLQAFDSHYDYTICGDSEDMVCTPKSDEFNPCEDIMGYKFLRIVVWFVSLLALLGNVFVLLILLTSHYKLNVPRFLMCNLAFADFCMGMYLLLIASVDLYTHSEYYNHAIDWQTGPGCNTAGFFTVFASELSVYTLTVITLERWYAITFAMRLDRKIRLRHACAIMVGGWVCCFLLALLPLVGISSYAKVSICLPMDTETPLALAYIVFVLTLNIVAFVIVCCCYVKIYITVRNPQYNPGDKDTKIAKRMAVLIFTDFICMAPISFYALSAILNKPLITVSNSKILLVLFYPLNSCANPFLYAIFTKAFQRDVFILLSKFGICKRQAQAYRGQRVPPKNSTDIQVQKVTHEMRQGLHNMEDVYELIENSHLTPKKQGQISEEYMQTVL
#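 Freshly harvested TSHR cells receive pin-tooled compound, then EC80 TSH at 4nM final. After 2 hours at 37 deg C, antibody in lysis buffer and cAMP-d2 are added; 30 minutes at ambient temperature precede the HTRF read.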
# PLK1 PBD block – PLK1 (human) polo-box domain binding inhibition; P53350; Plk1 PBD binding of FITC phosphopeptide, fluorescence polarization; Potency, µM, hits mostly inhibitors; 360,000 compounds, 2.8% hits; also: series mostly up to about 57 µM; nearly all actives have a fitted effect of over 65% in size
# TSG101-PTAP inh – blocks PTAP/TSG101 interaction to inhibit HIV-1 budding; 340,000 tested, under 10 active; Fluorescence polarization, FITC-PTAP peptide / Tsg101 binding; Potency, µM (doses to about 115 µM), usual class: inhibitors; Q99816; active = well fitted inhibition curve with a large enough effect in the main read-out, with a control signal flat, not every such curve was filed as active; inconclusive = small, poorly fitted or top-dose-only effect, or effect the other way, or a change in a side signal; inactive = no such curve, though single readings can be large or run the other way
#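 FP read-out: FITC-PTAP peptide, 50 nM final, binding Tsg101 binding domain, 10 uM final; 20 min, r.t.; 10 mM HEPES pH 7.5, 0.15 M NaCl, 0.01% Tween 20, 3 mM EDTA, 0.1 mM TCEP.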
# Numbers stand for hits; i = inactive; ? = inconclusive; nt = not tested or not shown. Only some compounds are listed: those with a hit (about 3.1% of all), similar ones and a draw of the others. Unless noted, calls follow the shape of the dose curve; as a rule, active = well fitted curve in the direction sought with a large enough effect; inconclusive = small, poorly fitted or top-dose-only effect, or another doubt; inactive = no such curve, though single readings can be large; an effect the other way counts as inactive or inconclusive.
SMILES,uPA generation,VDR inhibitor,TSHR antagonist,PLK1 PBD block,TSG101-PTAP inh
Brc1ccc(-c2ccc(/C=N/Nc3nc4ccccc4[nH]3)o2)cc1,10µM,i,i,i,i
CN1CCc2c(sc3c2C(=O)NC(c2ccccn2)N3)C1 (stereo not drawn),i,25µM,i,?,?
Cn1c(=O)c2c(nc(N3CCCCCC3)n2CC(O)COc2ccccc2)n(C)c1=O (stereo not drawn),i,?,i,3µM,i
Cc1cc(C)c2oc(-c3cc(NC(=O)Cc4ccccc4)ccc3Cl)nc2c1,nt,i,nt,nt,nt
COc1ccc(NC(=S)N/C(=N/CS(=O)(=O)c2ccccc2)c2ccccc2)cc1,i,i,i,?,i
CCOc1ccc(S(=O)(=O)N(CC)CC)cc1NS(=O)(=O)c1ccc(F)c(F)c1F,i,71µM,i,9.5µM,i
COc1ccc(C(C)(C)C)cc1NC(=O)COC(=O)c1ccc([N+](=O)[O-])o1,i,i,i,30µM,i
Cc1ccc(CCNC(=O)c2sc3nc4n(c(=O)c3c2C)CCC4)cc1,i,?,i,11µM,i
O=C(COc1c(Cl)cccc1Cl)NN1C(=O)CSC1=S,i,i,i,19µM,i
O=C(NNC(=S)NC(=O)c1ccc(Br)cc1)c1ccc([N+](=O)[O-])cc1,i,?,i,?,i
COc1ccc(CNC(=O)c2cc3c(=O)[nH]c4ccccc4c3n2C)c(OC)c1,nt,i,nt,nt,nt
CC(C)C(=O)N1CCN(c2ccc([N+](=O)[O-])cc2Cl)CC1,i,i,i,i,i
CCOc1cc(/C=C2\SC(=S)N(N3CCOCC3)C2=O)ccc1O,i,i,i,i,i
COc1ccccc1NC(C)=O,i,i,i,i,i
C[C@H](CO)N1C[C@H](C)[C@@H](CN(C)C(=O)Cc2ccccc2)OCCCC[C@H](C)Oc2ccc(NC(=O)NC3CCCCC3)cc2C1=O,nt,nt,nt,i,nt
Cc1ccccc1Nc1cc(C(=O)NCc2cccs2)c2ccccc2n1,nt,i,nt,nt,nt
O=C1N=C(N2CCCC2)S/C1=C\c1ccccc1,i,?,i,30µM,i
COc1cc(/C=C2\SC(=S)N(CCCCC(=O)O)C2=O)ccc1OS(=O)(=O)c1ccc(C)cc1,?,?,i,29.9µM,i
C/C(=N/NS(=O)(=O)c1ccc(C)c(C)c1)c1ccncc1,i,i,i,i,i
O=C(/C=C/c1ccccc1)Nc1cccc(C(=O)NC2CC2)c1,12.6µM,i,nt,i,i
COC(=O)c1c(N)sc(C(=O)NCCc2ccccc2)c1C,i,i,i,21µM,i
COc1cc(/C=C2\C(=N)N3N=C(S(C)(=O)=O)SC3=NC2=O)cc(OC)c1OCCOc1cccc(C)c1,i,?,i,30µM,i
CC(C)c1ccc(NC(=O)c2cc(S(=O)(=O)NC3CCCCC3)ccc2F)cc1,nt,i,nt,nt,nt
CCc1cccc2c(C(=O)CCl)c[nH]c12,i,i,i,23.8µM,i
COc1ccc2nc(SCC(=O)N3CCN(c4ccc(F)cc4)CC3)c(C#N)cc2c1,i,i,i,2.99µM,i
SMILES,uPA generation,VDR inhibitor,TSHR antagonist,PLK1 PBD block,TSG101-PTAP inh
CC(C)NC(=O)N1CC[C@@]2(CCCN(C(=O)c3csnn3)C2)C1,nt,i,nt,nt,nt
CN(C)S(=O)(=O)c1cccc(-c2nn(-c3ccccc3)cc2/C=C2\SC(=S)NC2=O)c1,i,i,-74,21µM,i
COc1ccc(-c2cccc(NS(=O)(=O)c3cc(C)c(Cl)cc3C)c2)nn1,nt,i,nt,nt,nt
O=C(CSc1nccn1-c1ccccc1)c1ccc(Cl)cc1,i,i,i,i,i
Cc1ccc(NC(=O)Cn2c(=O)ccc3cc(S(=O)(=O)N4CCCC4)ccc32)cc1N(C)C,nt,i,nt,nt,nt
COc1cc(OC)c2c(O)c3c(c(-c4c5c(c(O)c6c(OC)cc(OC)cc46)CO[C@@H](C)[C@H]5O)c2c1)[C@H](O)[C@H](C)OC3,i,i,i,21µM,i
Cc1cccc(C)c1NC(=O)c1cc(S(=O)(=O)N2CCOCC2)ccc1F,i,i,i,i,nt
O=S(=O)(c1cccc2nsnc12)N1CCN(c2ccccc2F)CC1,i,i,i,23.8µM,i
Cc1cc(C)c(/C=C(\C#N)C(N)=S)c(C)c1,?,i,i,i,i
COc1cc(/C=C2/C(=O)NN(c3ccc(Cl)cc3)C2=O)ccc1OC(=O)c1ccco1,i,?,i,2.7µM,i
CC1CCN(CCCCOc2ccccc2F)CC1,i,?,i,29.9µM,i
CC(=O)N(Cc1cc(=O)[nH]c2ccccc12)c1cccc(C)c1,i,i,i,i,i
COc1ccc(CNC(=O)CCCSc2ccccc2)cc1,i,i,i,i,i
